Compound activity as filed in PubChem.
A selection: hits, their analogues and other compounds. The true share with any hit is near 7.5%.
SMN2 splice enh = enhancers of SMN2 splice variant expression; HEK293 SMN2-luciferase splicing reporter, luminescence, 30-36 h; Potency, µM (highest dose often 46.1 µM), without a hit: at the top dose activity change, positive = activation, actives largely listed as activators; actives 2.8% (n = 210,000); AID 1458; also: % of control where 0% means no effect; nearly all actives have a fitted effect of over 55% in size
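HEK293 cells carry an SMN2 minigene-luciferase reporter in which exon 7 inclusion puts luciferase in frame. Cells were seeded at 2000 cells/well, attached for 10-12 hours, then exposed to compounds for 30-36 hours at 37C before ONE-Glo luminescence.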
Rab9 promoter act = activators of Rab9 promoter | actives 2.8% (n = 320,000) | Potency, µM (highest dose often 9.22 µM), inactives show top-dose activation, negative = inhibition, most hits filed as activators | Huh7 Rab9 promoter-luciferase reporter, luminescence, 24 h; also: % of control where 0% means no effect; nearly all actives have a fitted effect of over 60% in size
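Huh7 reporter line, Rab9 promoter upstream of luciferase. Compound exposure 24 h at 37 °C in reduced-serum medium with 10% FBS. Read-out: luminescence.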
ELG1 genotox = inducers of genotoxicity in HEK293T ELG1-luciferase cells | HEK293T ELG1-luciferase reporter, luminescence, 16 h | Potency, µM (titrated, usually from 46 µM), for inactives: top-dose activity change, positive = activation, usual class: activators | actives 1.3% (n = 330,000); also: % of control where 0% means no effect; nearly all actives have a fitted effect of over 60% in size
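Screening used a luciferase reporter fused to human ELG1 in HEK293T cells. Luminescence was read on a CCD plate imager after 16 hr exposure and 30 min ONE-Glo incubation.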
FLuc counter = inhibits or activates purified firefly luciferase, miR-21 counter-screen | Potency, µM (series often up to 57.5 µM), without a hit: at the top dose activity change, negative = inhibition, most hits filed as inhibitors | AID 588342 | actives 6.9% (n = 360,000) | purified FLuc, Km substrates, luminescence inhibition | P08659;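 also: plate controls were vehicle for no effect and reference inhibitor for full effect; nearly all actives have a fitted effect of over 55% in size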
Target sequence (P08659 whole entry, looked up): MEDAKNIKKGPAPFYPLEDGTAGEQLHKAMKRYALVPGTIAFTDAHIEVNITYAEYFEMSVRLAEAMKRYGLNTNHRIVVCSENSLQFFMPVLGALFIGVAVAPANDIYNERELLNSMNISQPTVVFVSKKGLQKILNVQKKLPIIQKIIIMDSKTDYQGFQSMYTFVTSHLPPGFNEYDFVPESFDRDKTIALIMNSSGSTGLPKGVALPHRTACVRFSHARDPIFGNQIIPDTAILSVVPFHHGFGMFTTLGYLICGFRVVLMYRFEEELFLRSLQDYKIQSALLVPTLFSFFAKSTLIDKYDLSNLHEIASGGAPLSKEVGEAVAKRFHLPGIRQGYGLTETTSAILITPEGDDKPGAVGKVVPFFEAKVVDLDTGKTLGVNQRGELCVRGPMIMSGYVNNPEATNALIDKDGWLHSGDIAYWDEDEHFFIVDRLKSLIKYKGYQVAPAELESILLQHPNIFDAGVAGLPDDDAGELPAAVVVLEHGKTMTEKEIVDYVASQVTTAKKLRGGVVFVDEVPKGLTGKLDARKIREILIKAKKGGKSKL
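Purified P. pyralis luciferase, 10 nM final, with Km-level 10 uM D-luciferin and 10 uM ATP in 50 mM Tris acetate pH 7.5, 10 mM Mg acetate, 0.01% Tween-20, 0.05% BSA; 6-point qHTS titration about 60 µM downward; luminescence read.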
NPC1 promoter act = NPC1 promoter activation. Huh7 NPC1 promoter luciferase reporter, 24 h. Potency, µM (doses to about 9.22 µM), inactives show top-dose activation, usual class: activators. actives 2.4% (n = 320,000). AID 485313; also: % of control where 0% means no effect; nearly all actives have a fitted effect of over 60% in size
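Luciferase expression driven by the NPC1 promoter was measured in stably transfected Huh7 cells after a 24 h compound incubation, using a luciferase reagent and a luminescence read.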
Starred values were filed as active, the others as inactive; [ ] = remark or other dose. Calls follow the shape of the dose curve; as a rule, active = well fitted curve in the direction sought with a large enough effect; inconclusive = small, poorly fitted or top-dose-only effect, or another doubt; inactive = no such curve, though single readings can be large; an effect the other way counts as inactive or inconclusive. Potency is read from the fitted curve at half-maximal effect.

How did O=C(NCCc1ccccc1)c1cccs1 do in these assays?
SMN2 splice enh: 11.2µM*; Rab9 promoter act: 2.82µM*; ELG1 genotox: 2.91µM*; FLuc counter: 10.7µM*; NPC1 promoter act: 2.82µM*

How did COc1c(OC(C)=O)ccc(/C=C/c2ccc3cccc(OCc4ccccc4)c3n2)c1[N+](=O)[O-] do in these assays?
SMN2 splice enh: -94.6%[1.84 µM]; Rab9 promoter act: inconclusive; ELG1 genotox: -4.3%; FLuc counter: 1.51µM*; NPC1 promoter act: inconclusive

How did O=C(Nc1cccc(C(F)(F)F)c1)c1cc(-c2ccco2)on1 do in these assays?
Rab9 promoter act: 2.9%; ELG1 genotox: 7.0%; FLuc counter: inconclusive; NPC1 promoter act: 1.1%

What do the screens show for `O=C(O)CC(C(=O)O)N1C(=O)/C(=C/c2ccc(-c3nc4ccccc4s3)o2)SC1=S` (stereo not given)?
SMN2 splice enh: 26.3%; Rab9 promoter act: -6.6%; ELG1 genotox: 3.7%; FLuc counter: 19µM*; NPC1 promoter act: 0.4%

How did Fc1ccccc1Nc1n[nH]c(=S)s1 do in these assays?
SMN2 splice enh: 12.6µM*; Rab9 promoter act: inconclusive; ELG1 genotox: inconclusive; FLuc counter: inconclusive; NPC1 promoter act: 14.4%

How did CCC(=O)Nc1cccc(C(=O)/C=C/c2cccs2)c1 do in these assays?
SMN2 splice enh: -63.5%; Rab9 promoter act: inconclusive; ELG1 genotox: 11.9%; FLuc counter: 12µM*; NPC1 promoter act: 25.6%

What do the screens show for `COc1ccccc1-c1c(C)nn2c(N)c(-c3ccc(Cl)cc3)cnc12`?
Rab9 promoter act: 9.8%; ELG1 genotox: 0.5%; FLuc counter: inconclusive; NPC1 promoter act: 1.2%

What do the screens show for `COc1ccc(/C=N/NC(=O)c2cc3c(ccc4ccccc43)o2)c(OC)c1`?
Rab9 promoter act: -0.3%; ELG1 genotox: -11.1%; FLuc counter: inconclusive; NPC1 promoter act: 1.2%

What do the screens show for `COc1ccc(/C(N)=N/OC(=O)/C=C/c2ccccc2)cc1`?
SMN2 splice enh: 24.4%; Rab9 promoter act: 18.4%; ELG1 genotox: 4.7%; FLuc counter: 15.1µM*; NPC1 promoter act: -3.3%

How did O=S(=O)(Nn1cnnc1)c1ccc2ccccc2c1 do in these assays?
SMN2 splice enh: 2.8%; Rab9 promoter act: 1.8%; ELG1 genotox: 1.8%; FLuc counter: -12.4%; NPC1 promoter act: -5.7%

What do the screens show for `OCCNc1ncnc2nc[nH]c12`?
SMN2 splice enh: -8.0%[9.22 µM]

What do the screens show for `COC(=O)c1nnn(-c2nonc2N)c1CSc1nnc(C)s1`?
SMN2 splice enh: -7.3%; Rab9 promoter act: 0.1%; ELG1 genotox: 21.6%; FLuc counter: 2.4%; NPC1 promoter act: 0.3%

What do the screens show for `C/C(=N\NC(N)=S)c1ccc[nH]1`?
SMN2 splice enh: -0.2%[9.22 µM]

Results for COc1ccccc1-n1cc(-c2ccc(C)cc2)nc1S(=O)(=O)CC(=O)Nc1ccccc1C(F)(F)F ?
FLuc counter: -14.0%
